Screening results: PubChem, several laboratories
Shown are actives, neighbours in structure and some others; about 28% of the full set was active somewhere.
CYP2C9 act: human CYP2C9 activators, primary screen, biochemical, luminescence | 1.4% of 96,000 active | Cytochrome P450 2C9 (Homo sapiens), P11712 | recombinant CYP2C9, luciferin-H conversion; stronger effect = higher value; factor 1 = untreated enzyme, 0 = blocked | activation factor at 5 µM;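 active means activation factor of 2 or more for CYP2C9 at a 5 µM dose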
CYP2C19 act: human CYP2C19 activators, primary screen, biochemical, luminescence. Cytochrome P450 2C19 (Homo sapiens), P33261. 96,000 tested, under 10 active. recombinant CYP2C19, luciferin-H EGE luminescence; stronger effect = higher value; 0 = fully inhibited enzyme, 1 = untreated enzyme. activation factor at 5 µM;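 active means activation factor of at least 2 at 5 µM in the primary screen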
D1 mod: D1 CRE-luciferase signal change, two-sided – cell-based, HEK293 D1, dopamine EC30, D1 allosteric modulator project, primary screen. D(1A) dopamine receptor (Homo sapiens), P21728. dopamine EC30 potentiation; actives deviate in either direction. B-score at 10 µM. 5.9% of 58,000 active. AID 641, 2007;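 active means luminescence count or its row- and column-corrected plate score outside the 99.7% band of the plate's sample wells, on either side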
Target sequence (P21728 whole entry, looked up): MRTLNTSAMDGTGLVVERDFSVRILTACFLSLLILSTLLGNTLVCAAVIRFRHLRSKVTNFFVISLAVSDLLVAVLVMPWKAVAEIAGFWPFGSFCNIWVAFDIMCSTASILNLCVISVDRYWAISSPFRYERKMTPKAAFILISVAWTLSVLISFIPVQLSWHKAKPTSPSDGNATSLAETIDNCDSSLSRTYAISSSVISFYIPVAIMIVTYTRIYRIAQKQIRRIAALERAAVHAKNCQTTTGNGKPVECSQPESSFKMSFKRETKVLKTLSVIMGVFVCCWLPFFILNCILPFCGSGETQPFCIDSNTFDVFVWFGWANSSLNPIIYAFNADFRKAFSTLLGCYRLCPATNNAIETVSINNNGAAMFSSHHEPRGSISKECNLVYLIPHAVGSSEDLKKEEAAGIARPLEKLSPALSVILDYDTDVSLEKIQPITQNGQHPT
CYP2C9 inhib: blockers of cytochrome P450 2C9 activity – biochemical, luminescence, ADME assay, primary screen; CYP2C9 Supersomes, luciferin-H conversion; inhibition, % at 5 µM; 20% of 96,000 active; AID 777, 2007;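 active means blocking of liver enzyme CYP2C9 beyond about 50% at 5 µM, limit read from the data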
DAT uptake mod: changed hDAT dopamine uptake under cocaine IC80, either direction, primary screen, cocaine antagonist project, cell-based, LLC-PK1 hDAT, [14C]-dopamine uptake, MLSMR; Sodium-dependent dopamine transporter (Homo sapiens), Q01959; LLC-PK1 hDAT cells, [14C]-dopamine uptake with cocaine IC80; actives deviate in either direction; B-score at 10 µM; 1.3% of 110,000 active; AID 449768, 2010;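 active means Z score or B-score, a plate-position-corrected score, falls beyond the plate's 99.7% confidence bounds, in either direction; inactive means both scores lie inside the 99.7% bounds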
CYP2C19 inhib: blockers of cytochrome P450 2C19 activity – biochemical, luminescence, ADME assay, primary screen. CYP2C19 Supersomes, luciferin-H EGE luminescence, 30 min. inhibition, % at 5 µM. 21% of 96,000 active. AID 778, 2007;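 active means CYP2C19 inhibition above a set limit at 5 µM in the primary screen, cut at about 50% in these data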
Large screens that a line does not name were inactive.

Cc1cc(C)c(S(=O)(=O)N2CCC(C(=O)NCc3ccc(Cl)cc3Cl)CC2)c(C)c1	CYP2C9 act 2.9 (no result: D1 mod)
CCOC(=O)Cn1c(=O)oc2cc(S(=O)(=O)Nc3ccc(F)cc3)ccc21	CYP2C9 inhib 58
C=CCN(C(=O)CCC(=O)Nc1cc(C)on1)C(C(=O)NC1CCCC1)c1cccnc1 (configuration not stated)	CYP2C9 inhib 68
Cc1ccc(C(C)C)cc1C(=O)CC1(O)C(=O)N(C)c2ccccc21 (configuration not stated)	CYP2C9 inhib 59.2, CYP2C19 inhib 66.4
CN(c1cccc(NS(=O)(=O)c2cccs2)c1)S(C)(=O)=O	none
COC(=O)CCC(=O)NNC(=O)CCCOc1ccc(Cl)cc1Cl	none (no result: D1 mod)
CCN(C(=O)CSc1ccc2c(c1)OCCO2)C1CCS(=O)(=O)C1 (configuration not stated)	none
O=C(O)/C=C\C(=O)Nc1ccccc1C#Cc1ccc(Br)cc1	CYP2C9 inhib 87.1 (no result: D1 mod)
CCOC(=O)c1sc(=S)n(-c2ccccc2OC)c1N	CYP2C9 inhib 55.8
CN(Cc1ccccc1)S(=O)(=O)c1cccc2cccnc12	CYP2C9 act 3, CYP2C19 inhib 80 (no result: D1 mod)
Cc1cccc(N2CCN(C(=O)c3ccc4nc(-c5ccco5)c(-c5ccco5)nc4c3)CC2C)c1 (configuration not stated)	CYP2C9 inhib 52.4 (no result: D1 mod)
O=C(NCc1ccccc1)c1cccc(COc2ccccc2Cl)c1	none (no result: D1 mod)
COc1nc(N)c(S(=O)(=O)c2ccccc2C)cc1C#N	CYP2C19 inhib 77.7 (no result: D1 mod)
O=C(c1cc(-c2ccc(F)cc2)on1)N1CCCC1	D1 mod -3.6 (no result: DAT uptake mod)
Oc1ccc(/C=N/Nc2nccnc2Cl)c(O)c1	CYP2C9 inhib 52.3 (no result: D1 mod)
CCC(C)(C)NC(=O)C(c1ccc(F)cc1)N(Cc1ccco1)C(=O)c1cnccn1 (configuration not stated)	none
CCc1ccc2c(CC(=O)Nc3nnc(C4CC4)s3)coc2c1	none (no result: D1 mod)
CC(=O)C1=C(C)NC(SCC(=O)c2ccc(Cl)cc2Cl)=C(C#N)C1c1ccco1 (configuration not stated)	CYP2C9 inhib 100.4, CYP2C19 inhib 99.8
CCN(CC)S(=O)(=O)c1cc(C(=O)N2CCc3ccccc32)ccc1Cl	none (no result: D1 mod, DAT uptake mod)
Cc1ccc(NC(=S)C2=C(O)c3ccccc3N(C)S2(=O)=O)cc1	CYP2C9 inhib 100 (no result: D1 mod)
Cc1ccc(-c2nn3nnnc3c3ccccc23)cc1	none (no result: D1 mod)
CC(=O)c1cccc(NC(=O)COc2ccccc2)c1	CYP2C9 inhib 56.8, CYP2C19 inhib 74.1
O=C(C(Sc1ccccc1)c1ccccc1)N1CCN(c2ccccc2F)CC1 (configuration not stated)	CYP2C9 inhib 76.2, CYP2C19 inhib 86.1 (no result: D1 mod)
O=C(CSc1nc2c(cnn2-c2ccc(F)cc2)c(=O)[nH]1)N1CCOCC1	DAT uptake mod -7.9
NCCCC[C@@H]1NC(=O)c2cc([N+](=O)[O-])cc(I)c2SC[C@@H](C(N)=O)NC(=O)[C@H](Cc2ccc(O)cc2)NC1=O	none (no result: CYP2C9 act, CYP2C19 act, D1 mod, CYP2C9 inhib, CYP2C19 inhib)
Nc1cc(-c2ccc(Br)cc2)nn1S(=O)(=O)c1cccc2nsnc12	CYP2C9 inhib 88.8, CYP2C19 inhib 96.4 (no result: D1 mod, DAT uptake mod)
Cc1[nH]c2ccccc2c1C(=O)CSc1nc2ccccc2c(=O)n1CCCN1CCOCC1	CYP2C9 inhib 85, CYP2C19 inhib 73 (no result: D1 mod)
CN(C)C(N)=NCCC[C@H](N)C(=O)O	none (no result: CYP2C9 act, CYP2C19 act, D1 mod, CYP2C9 inhib, CYP2C19 inhib)
COc1cccc(-c2cc(C(=O)N3CCCCC3C)no2)c1 (configuration not stated)	none (no result: DAT uptake mod)
Cc1cc(C)cc(NC(=O)CSc2nc(N)c(NC(=O)c3cccs3)c(=O)[nH]2)c1	none (no result: CYP2C9 act, CYP2C19 act, D1 mod, CYP2C9 inhib, CYP2C19 inhib)
Cc1ccc(C(O)c2ccncc2)cc1 (configuration not stated)	CYP2C9 inhib 77.8, CYP2C19 inhib 71.9 (no result: D1 mod)
O=C(CN1CCC(n2nnc3cc(C(F)(F)F)ccc32)CC1)Nc1ccc2c(c1)CCC2	CYP2C9 inhib 79, CYP2C19 inhib 54 (no result: D1 mod)
N#Cc1c(N2CCCCC2)nc(N2CCCCC2)c2c1CCN(Cc1ccccc1)C2	CYP2C9 inhib 96, CYP2C19 inhib 68 (no result: D1 mod)
Cn1ncc2c(NCc3ccccc3)ncnc21	none
COC(=O)C1=C[C@@H](C(=O)OC)[C@@H]2C3=C(C(=O)[C@@]2(C)NC(=O)c2ccccc2)[C@H](c2ccccc2)n2c(=O)n(-c4ccccc4)c(=O)n2[C@@H]3C1	none (no result: CYP2C9 act, CYP2C19 act, D1 mod, CYP2C9 inhib, CYP2C19 inhib)
Cc1sc2ncn(CCC(=O)O)c(=O)c2c1C	CYP2C9 act 3.2
NS(=O)(=O)c1ccc(Nc2nc(-c3ccc(O)cc3O)cs2)cc1	CYP2C9 inhib 68.3, CYP2C19 inhib 79.4 (no result: D1 mod)
O=C(CSc1nnc(CNc2ccc(F)cc2)o1)N1c2ccccc2Sc2ccccc21	CYP2C9 inhib 53.4 (no result: D1 mod)
COCCn1c(SCc2nnc(-c3ccccc3)o2)nc2sc3c(c2c1=O)CCC3	D1 mod -5, CYP2C9 inhib 87
CCc1cccc(OCC(=O)Nc2ccc(S(=O)(=O)Nc3onc(C)c3C)cc2)c1	CYP2C9 inhib 79.5 (no result: DAT uptake mod)
Cc1ccc2c(c1)nnn2C1CCN(S(=O)(=O)c2ccc(C(=O)N(C)C3CCCCC3)cc2)CC1	none (no result: D1 mod)
CC1CN(CC(=O)Nc2cccc(C(=O)Nc3cccc(C(F)(F)F)c3)c2)CC(C)O1 (configuration not stated)	CYP2C9 inhib 77, CYP2C19 inhib 54 (no result: D1 mod)
Cc1cc(C)c(C#N)c(N2CCN(Cc3ccc4c(c3)OCO4)CC2)n1	none
Cc1sc2ncnc(NCC(C)(C)N3CCOCC3)c2c1C	none (no result: D1 mod)
CC(C)(C)c1cc(C(F)(F)F)nc(SCCCNC(=O)c2ccco2)n1	CYP2C9 inhib 87.8, CYP2C19 inhib 92.1
CCOC(=O)N1CCN(C(=O)Cc2ccc(Cl)cc2)CC1	CYP2C9 inhib 64, CYP2C19 inhib 54
Cc1cccc(Nc2nc(-c3cccs3)cs2)n1	none (no result: CYP2C9 act, CYP2C19 act, D1 mod, CYP2C9 inhib, CYP2C19 inhib)
Cc1cc(C)c(C#N)c(SCc2cc3c(cc2Cl)OCO3)n1	none (no result: D1 mod)
O=C(OCc1ccccc1Cl)c1cccnc1Cl	none (no result: D1 mod)
CCCCN(C)C(=O)CS(=O)(=O)Cc1nc(-c2cccc(OC)c2)oc1C	none
COCCN1C=C(C(=O)OC)C(c2cc3c(cc2Br)OCO3)C(C(=O)OC)=C1	none
O=C(Nn1c(Cc2cccs2)nc2ccccc2c1=O)c1cccs1	CYP2C9 inhib 80, CYP2C19 inhib 84 (no result: D1 mod)
CN1C(C(=O)Nc2ccccn2)=C(O)c2sccc2S1(=O)=O	none (no result: CYP2C9 act, CYP2C19 act, D1 mod, CYP2C9 inhib, CYP2C19 inhib)
CCCCCn1c(SCC2CCCO2)nc2cc(C(=O)N3CCC(C(N)=O)CC3)ccc2c1=O (configuration not stated)	CYP2C9 inhib 53
C=C1CCN(C(C)C(=O)O)S(=O)(=O)c2ccccc21 (configuration not stated)	none (no result: CYP2C9 act, CYP2C19 act, D1 mod, CYP2C9 inhib, CYP2C19 inhib)
COc1ccc(N2CC(C(=O)Nc3ccccc3C(=O)NCc3ccco3)CC2=O)cc1 (configuration not stated)	CYP2C9 inhib 84, CYP2C19 inhib 66
CCOC(=O)C1CCN(C(=O)c2cc(S(=O)(=O)N3CCOCC3)c(Cl)cc2Cl)CC1	none
CCCOc1ccc(C(CC(=O)O)NC(=O)c2cccs2)cc1 (configuration not stated)	none (no result: D1 mod)
